From PubChem BioAssay AID588432 (Broad Institute, 2011)
Calls of active or inactive are those of the source.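 The calls were made as follows: active = luciferase inhibitors whose fitted dose curve gives a half-maximal potency within ten times the top tested dose; inconclusive = flat curve with 30 to 70% inhibition, or a poor fit; inactive = the rest.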

Test: luciferase inhibitors in kinase-free ADP detection – biochemical, luminescence, cherry-pick, set 04, artefact control for Dyrk1A inhibitor project, dose response (AID 588432)
Details: ADP-Glo luminescence without kinase, luciferase artifact; series mostly up to 12 µM

**Q.** With `COc1ccc(-c2ccnc(NCc3ccc(Cl)c(Cl)c3)n2)cc1OC` as the compound, how does the outcome read?
**A.** The outcome was “inactive”.

**Q.** For `CN(Cc1cccs1)c1ncnc2ccc(-c3ccc4c(c3)OCO4)cc12`, which outcome is on record?
**A.** The outcome was “inactive”.

**Q.** Which outcome does the source give for `c1csc(CCNc2ncnc3ccc(-c4ccc5c(c4)OCO5)cc23)c1` here?
**A.** The outcome was “inactive”.

**Q.** With `c1cncc(CNc2ncncc2-c2ccc3c(c2)OCO3)c1` as the compound, how does the outcome read?
**A.** Its outcome is “inactive”.

**Q.** For `Clc1ccc(CNc2cc(-c3ccc4c(c3)OCO4)ncn2)cc1`, which outcome is on record?
**A.** The outcome was “inactive”.

**Q.** For `Clc1ccc(CNc2ncncc2-c2ccc3c(c2)OCO3)cc1Cl`, which outcome is on record?
**A.** Its outcome is “inactive”.

**Q.** With `Clc1ccc(CNc2cc(-c3ccc4c(c3)OCO4)ncn2)cc1Cl` as the compound, how does the outcome read?
**A.** The outcome was “inactive”.

**Q.** For `Fc1c(-c2ccc3ncnc(NCc4cccs4)c3c2)ccc2c1OCO2`, which outcome is on record?
**A.** The outcome was “inactive”.

**Q.** For `Clc1cccc(-c2ccc3ncnc(NCc4ccc5c(c4)OCO5)c3c2)c1`, which outcome is on record?
**A.** The outcome was “inactive”.

**Q.** With `c1nc(NCC2CCCOC2)c2cc(-c3ccc4c(c3)OCO4)ccc2n1` (stereo not drawn) as the compound, how does the outcome read?
**A.** Its outcome is “inactive”.

**Q.** With `c1csc(CNc2ncnc3ccc(-c4ccc5c(c4)OCO5)cc23)c1` as the compound, how does the outcome read?
**A.** The outcome was “inactive”.

**Q.** For `c1nc(NCC2CCCC2)c2cc(-c3ccc4c(c3)OCO4)ccc2n1`, which outcome is on record?
**A.** Its outcome is “inactive”.

**Q.** Which outcome does the source give for `CCOC(=O)c1ccc(-c2ccc3ncnc(NCc4ccc(C)o4)c3c2)o1` here?
**A.** The outcome was “inactive”.

**Q.** For `c1cncc(CNc2nccc(-c3ccc4c(c3)OCO4)n2)c1`, which outcome is on record?
**A.** The outcome was “inactive”.

**Q.** Which outcome does the source give for `Cc1ccsc1CN(C)c1ncnc2ccc(-c3ccoc3)cc12` here?
**A.** Its outcome is “inactive”.

**Q.** Which outcome does the source give for `c1csc(CNc2ncnc3ccc(-c4ccc5c(c4)OCO5)cc23)n1` here?
**A.** The outcome was “inactive”.

**Q.** With `Clc1ccc(CNc2nccc(-c3ccc4cn[nH]c4c3)n2)cc1Cl` as the compound, how does the outcome read?
**A.** The outcome was “inactive”.

**Q.** For `Clc1cc(Cl)cc(CNc2cc(-c3ccc4c(c3)OCO4)ncn2)c1`, which outcome is on record?
**A.** The outcome was “inactive”.
